DRD3 antagonist – blocks the human D3 dopamine receptor; P35462; D3R cells, DiscoveRx beta-arrestin luminescence, antagonist mode; stronger effect = lower value; max response, negative = inhibition, %; hit rate 2.5% among 360,000; AID 652054; in the data active means max response below about -50%; inconclusive means no clear call, values can overlap the other calls; further: on the % scale 0 is the no-effect control and ±100 the full control effect
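Cells expressing the human receptor were seeded at 1500 cells/well, incubated overnight at 37 degrees C in 5% CO2, then exposed to library compounds with dopamine controls for 90 minutes at 37 degrees C before luminescent detection.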
B2AR arrestin – recruits beta-arrestin to the human beta2-adrenergic receptor; beta-arrestin recruitment to beta2AR, cell-based reporter; P07550; hit rate 0.02% among 330,000; Potency, µM (highest dose often 46.1 µM), for inactives: top-dose activation, most hits filed as activators; AID 492947; active means well fitted activation curve with a large enough effect; inconclusive means small, poorly fitted or top-dose-only effect;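 further: potency means the concentration at half of the fitted maximal effect; 0% = DMSO controls and full agonism = EC100 isoproterenol or metaproterenol; nearly all actives have a fitted effect of over 65% in size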
Target sequence (P07550 whole entry, looked up): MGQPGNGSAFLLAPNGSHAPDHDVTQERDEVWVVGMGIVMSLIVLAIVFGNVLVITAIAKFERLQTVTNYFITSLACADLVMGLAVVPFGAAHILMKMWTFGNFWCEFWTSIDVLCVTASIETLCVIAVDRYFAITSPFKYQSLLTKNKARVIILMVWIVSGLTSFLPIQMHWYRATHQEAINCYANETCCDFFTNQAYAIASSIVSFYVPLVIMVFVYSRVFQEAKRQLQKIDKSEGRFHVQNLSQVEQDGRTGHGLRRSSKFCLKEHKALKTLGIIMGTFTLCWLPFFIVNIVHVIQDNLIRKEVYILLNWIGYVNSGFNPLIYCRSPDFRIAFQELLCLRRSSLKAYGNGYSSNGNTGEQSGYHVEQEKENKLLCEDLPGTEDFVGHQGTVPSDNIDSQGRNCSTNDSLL
DRD3 agonist – activates the human D3 dopamine receptor; P35462; D3R DiscoveRx beta-arrestin cells, luminescence, 90 min; max activation, %; hit rate 0.58% among 410,000; AID 652048; in the data active means max activation above about 30%; further: 0% is about no effect
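Cells at 1500/well, incubated overnight, then treated with pinned compounds (dopamine as control) for 90 min at 37 degrees C. DiscoveRx reagent added for 30 - 60 minutes at room temperature; luminescence read.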
Giardia killer – kills Giardia lamblia | Giardia lamblia trophozoite viability | activity change, % at 7.66 µM, hits read low | hit rate 0.15% among 340,000; in the data active means activity change below about -80%; inconclusive means between about -30% and that limit;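 further: parasites exposed to compound for two days anaerobically before the ATP read; on the % scale 0 is the no-effect control and ±100 the full control effect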
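Media and compound were dispensed first, then trophozoites at 100 cells/well; plates sat 48 hrs at 37 deg C without oxygen before ATP luminescence reagent was added and read after 15-30 min at room temperature.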
* marks the source's active call; other numbers are inactive results; ? = inconclusive; . = no result given. Sampled rows, rich in hits. Any-hit rate of the full collection: about 2.8%.

SMILES	DRD3 antagonist	B2AR arrestin	DRD3 agonist	Giardia killer
C[C@H]1CC[C@]2(NC1)O[C@H]1C[C@H]3[C@@H]4CC[C@H]5C[C@@H](O[C@@H]6O[C@H](CO)[C@H](O[C@@H]7O[C@H](CO)[C@@H](O)[C@H](O[C@@H]8OC[C@@H](O)[C@H](O)[C@H]8O)[C@H]7O[C@@H]7O[C@H](CO)[C@@H](O)[C@H](O)[C@H]7O)[C@H](O)[C@H]6O)CC[C@]5(C)[C@H]4CC[C@]3(C)[C@H]1[C@@H]2C	.	.	-22	.
COC(=O)C(O)(c1ccc(NC(=O)c2ccccc2)cc1)C(F)(F)F (centres undefined)	6	-1%	-1	-6
CCCCn1nnnc1C(c1cccc2ccccc12)N1CCC2(CC1)C(=O)NCN2c1ccccc1 (centres undefined)	?	.	-10	.
CCCN(CC#CCOc1ccc(OC)cc1)CCC	-52*	0%	-9	-2
CC1(C)C2CC=C(CN3CCOCC3)C1C2 (centres undefined)	-53*	0%	2	11
COc1ccccc1N1CCN(CCc2c[nH]c3cc4c(cc23)OCO4)CC1	-79*	.	-27	-18
COc1cc2c(cc1O)[C@@H]1Cc3ccc(OC)c(O)c3CN1CC2	-100*	0%	-89	9
CCC1(CC)C(=O)NC(=O)N(C)C1=O	.	.	0	.
CCC1(c2cnc[nH]2)Cc2ccccc2C1	.	.	-17	.
Oc1cc(Cl)c(Cl)c(Cl)c1	68	.	61*	5
CCOC(=O)c1cc2cc(OC)ccc2n1C1CCN(Cc2ccccc2)CC1	-89*	.	-10	.
CN[C@H]1C[C@@H](N)[C@H](O)[C@@H](O[C@@H]2O[C@H](CO)[C@H](O)[C@@H]3OC4(O[C@H]23)O[C@H](C(N)CO)[C@H](O)[C@H](O)[C@H]4O)[C@@H]1O (some centres undefined)	.	.	-3	.
CC[C@H]1[C@@H]2C[C@H]3[C@@H]4N(C)c5ccccc5[C@]45C[C@@H](C2[C@H]5O)N3[C@@H]1O (some centres undefined)	.	.	-25	.
COc1cc(CC(C)N)cc(OC)c1OC (centres undefined)	.	.	13	.
CC1(C)[C@H](C=C(Cl)Cl)[C@H]1C(=O)OCc1c(F)c(F)cc(F)c1F	.	.	12	.
COc1ccc(CCNCc2ccc(Br)cc2)cc1OC	-60*	0%	-15	14
Fc1ccc(C(OCCN2CCN(CCCc3ccccc3)CC2)c2ccc(F)cc2)cc1	.	.	-17	11
CCOCCOC(C)=O	.	.	13	.
COC1CCC(OC2CC(C3(C)CCC4(CC(O)C(C)C(C(C)/C=C(\C)C(=O)C(C)CC(C)C(=O)O)O4)O3)OC3(OC(C4OC(O)(CO)C(C)CC4C)CC3C)C2C)OC1C (centres undefined)	133	.	71*	26
O=C(Cc1ccccc1)N1CCN(C2CCCC2)CC1	-72*	0%	-4	-19
c1ccc2c(CCNCc3ccc4c(c3)OCO4)c[nH]c2c1	-68*	0%	-2	3
CNCC(=O)c1ccc(O)c(O)c1	.	.	61*	.
Oc1ccc([C@H]2CNCc3c2ccc(O)c3O)cc1O	.	.	10	.
CNC(=O)Oc1ccc(-c2cn3cc(Cl)ccc3n2)cc1	-26	-2%	-19	-86*
CC(=O)OO	.	.	-4	.
SMILES	DRD3 antagonist	B2AR arrestin	DRD3 agonist	Giardia killer
Oc1cccc[c]1[Hg][Cl]	.	.	-31	.
C[C@@H]1NCCc2cc(O)c(O)cc21	-74*	-1%	-75	-4
N#CC1(N2CCCCC2)CCCCC1	.	.	6	.
O=C(CCl)c1ccc(Oc2ccc(C(=O)CCl)cc2)cc1	.	.	-5	.
COc1ccc(OC)c(-n2c(O)c(C=NCc3ccc4c(c3)OCO4)c(=O)[nH]c2=O)c1	20	0%	4	29
Clc1ccccc1CN1CCN(c2ccccc2Cl)CC1	-83*	0%	-30	-14
CC1=C(O)C(=O)C=C2C1=CC=C1C2(C)CCC2(C)C3CC(C)(C(=O)O)CCC3(C)CCC12C (centres undefined)	-81*	.	-5	?
COc1ccc(C[C@@H]2c3cc(O)c(OC)cc3CCN2C)cc1O	-117*	-1%	-31	34
CN1[C@@H]2CC[C@H]1CC(OC1c3ccccc3CCc3ccccc31)C2 (some centres undefined)	-91*	0%	-88	-8
Fc1ccccc1N1CCN(Cc2ccc3c(c2)OCO3)CC1	?	2%	23	9
CN1CCC(c2c[nH]c3ccccc23)C1 (centres undefined)	-100*	0%	-2	27
C#CC(C)(O)CC (centres undefined)	.	.	-2	.
O=c1[nH]c(=O)n(-c2cccc3ccccc23)c(O)c1C=NCc1ccc2c(c1)OCO2	-63*	0%	-1	2
CC(=O)OC1(c2ccccc2)CCN(CCc2ccccc2)CC1	.	.	-11	.
COCCOCCO	.	.	-9	.
c1ccc(CN2CCc3nc4ccccc4cc3C2)cc1	-10	-1%	60*	35
NCCc1ccc(O)cc1	3	-2%	32*	-1
CCOc1ccccc1CNCCc1ccc2c(c1)OCO2	5	-1%	-11	-13
CCC1=CCN(CCc2c(C)[nH]c3ccccc23)CC1	-63*	.	-56	2
Oc1ccc(CCN2CCCCC2)cc1	-2	.	-11	18
CC(Cc1ccc2c(c1)OCO2)NO (centres undefined)	.	.	-12	.
CN(C)CCc1c[nH]c2ccccc12	.	.	-13	.
O=C(Nc1ccc(Br)cc1)c1cc(Br)cc(Br)c1O	.	.	6	.
Clc1ccc2c(c1)C(c1ccccc1Cl)=NCc1nnc(N3CCN(CCOc4ccccc4)CC3)n1-2	-11	?	54*	12
COC(=O)C1=C(c2cccc(OCc3ccccc3)c2)C[C@@H]2CC[C@H]1N2C(=O)NC1CCN(Cc2ccccc2)CC1	-120*	0%	-49	3

High-throughput results (PubChem BioAssay)
